In PubChem BioAssay (NCATS):
Several values for one entry are separate records, joined by “and”; a condition that tells them apart may be missing. Equal values may be shown once. Records with an inconclusive call do not appear. Some structures have more than one record in an assay (separate samples or runs), and their calls can disagree. Activity calls are given as the source filed them. Unless noted, the call rests on the fitted dose curve.

Tests used:
[1] = Primary qHTS for Huh7 cytotoxicity: counterscreen for inhibitors of MERS-S pseudotyped particle cell entry (AID 1479147); conditions: outcome: dose series up to 57.1 µM unless noted
[2] = Primary qHTS for inhibitors of MERS-S pseudo-typed particle cell entry (AID 1479149); conditions: outcome: dose series up to 57.1 µM unless noted; further: nearly all actives have a fitted effect of over 60% in size
[3] = Primary qHTS for Vero E6 cytotoxicity: counterscreen for inhibitors of SARS-S pseudo-typed particle cell entry (AID 1479150); conditions: outcome: dose series up to 57.1 µM unless noted
[4] = Cytotoxicity counterscreen for inhibitors of SARS-CoV-2 cell entry (AID 1645845); conditions: outcome: dose series up to 57.1 µM unless noted; further: nearly all actives have a fitted effect of over 50% in size
Procedure, shortened: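 ATP-content luminescence (ATPLite 1step, 15 min RT) read after 48 h compound exposure of Expi293F cells stably expressing human ACE2; normalized to cells-only wells and media-only wells.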

[5] = Primary qHTS to identify inhibitors of SARS-CoV-2 cell entry (AID 1645846); conditions: SARS-CoV-2 pseudovirus cell entry assay, luminescence; activity change, negative = inhibition: at 57.1 µM (top of the series) unless noted; further: nearly all actives have a fitted effect of over 45% in size; further: potency means the concentration at half of the fitted maximal effect
Procedure, shortened: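 Entry measured by luciferase signal 48 h after adding SARS-CoV-2-S pseudotyped MLV particles to HEK293-ACE2 cells preincubated 1 h with compounds. Normalisation: bald particles and spike particles.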

[6] = biological target: Glutathione peroxidase 1 (Homo sapiens) (UniProt P07203); assay: Primary qHTS Assay for Inhibitors of Recombinant Selenoprotein Glutathione Peroxidase 1 (GPX1) (AID 1845191; active means well fitted inhibition curve with a large enough effect; further: nearly all actives have a fitted effect of over 65% in size)
Procedure, shortened: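 NADPH consumption tracked by fluorescence at 340/450 nm between t=0 and t=15 min, room temperature. Final mix: 10 nM GPX1, 100 nM glutathione reductase, 1 mM GSH, 0.5 mM NADPH, 0.5 mM cumene hydroperoxide, 0.01% BSA; 30 min compound–enzyme preincubation.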

[7] = biological target: Phospholipid hydroperoxide glutathione peroxidase GPX4 (Homo sapiens) (UniProt P36969); assay: Primary qHTS Assay for Inhibitors of Recombinant Selenoprotein Glutathione Peroxidase 4 (GPX4) (AID 1845192; active means well fitted inhibition curve with a large enough effect; further: nearly all actives have a fitted effect of over 65% in size)
Procedure, shortened: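 NADPH consumption followed by fluorescence at 340/450 nm, t=0 and after 15 min at room temperature. Reaction started with cumene hydroperoxide (0.5 mM final) after 30 min compound–GPX4 preincubation; final 200 nM GPX4, 100 nM GR, 1 mM GSH, 0.5 mM NADPH.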

Chain of Glutathione peroxidase 1 (Homo sapiens) (P07203 whole entry, looked up): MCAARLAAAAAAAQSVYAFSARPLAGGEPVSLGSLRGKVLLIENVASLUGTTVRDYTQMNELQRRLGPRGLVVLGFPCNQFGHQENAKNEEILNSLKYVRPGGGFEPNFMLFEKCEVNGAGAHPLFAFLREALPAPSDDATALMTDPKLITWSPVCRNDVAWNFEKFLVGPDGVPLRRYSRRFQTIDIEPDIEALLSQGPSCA
Chain of Phospholipid hydroperoxide glutathione peroxidase GPX4 (Homo sapiens) (P36969 whole entry, looked up): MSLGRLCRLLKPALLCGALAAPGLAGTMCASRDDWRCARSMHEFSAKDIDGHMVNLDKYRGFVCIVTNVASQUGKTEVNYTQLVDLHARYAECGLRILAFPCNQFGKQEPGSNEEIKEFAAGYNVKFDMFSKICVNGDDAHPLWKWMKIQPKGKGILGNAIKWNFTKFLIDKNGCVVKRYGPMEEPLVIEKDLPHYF

CC(C)c1nc(N(C)S(C)(=O)=O)nc(-c2ccc(F)cc2)c1/C=C/[C@@H](O)C[C@@H](O)CC(=O)O
inactive: Potency [1] | Potency [2] | Potency [3] | Potency [4] | Potency [5]

NCCC[C@H](NC(=O)[C@@H]1CCCN1C(=O)[C@@H]1CSSC[C@H](N)C(=O)N[C@@H](Cc2ccc(O)cc2)C(=O)N[C@@H](Cc2ccccc2)C(=O)N[C@@H](CCC(N)=O)C(=O)N[C@@H](CC(N)=O)C(=O)N1)C(=O)NCC(N)=O
-24.3%: activity change, negative = inhibition [5]
inactive: Potency [1] | Potency [2] | Potency [3] | Potency [4]

CCC[C@@H]1C[C@@H](C(=O)N[C@@H](C2O[C@H](SC)[C@H](O)[C@@H](O)[C@H]2O)[C@H](C)Cl)N(C)C1 (some centres not stated)
inactive: Potency [1] | Potency [2] | Potency [3] | Potency [4] | Potency [5]

O=P(O)(O)OC1C(OP(=O)(O)O)C(OP(=O)(O)O)C(OP(=O)(O)O)C(OP(=O)(O)O)C1OP(=O)(O)O (configuration not stated)
-23.6%: activity change, negative = inhibition [5]
inactive: Potency [1] | Potency [2] | Potency [3] | Potency [4]

CCC(=O)O[C@H]1CC[C@H]2[C@@H]3CC[C@H]4CC(=O)[C@H](C)C[C@]4(C)[C@H]3CC[C@]12C
-28.3%: activity change, negative = inhibition [5]
inactive: Potency [1] | Potency [2] | Potency [3] | Potency [4] | Potency [6] | Potency [7]

C=CCNc1c(O)cc2c(O)c1C[C@@H](C)C[C@H](OC)[C@H](O)[C@@H](C)/C=C(/C)[C@H](OC(N)=O)[C@@H](OC)/C=C\C=C(\C)C(=O)N2
inactive: Potency [1] | Potency [2] | Potency [3] | Potency [4]
-94%: activity change, negative = inhibition [5]
active: Potency [5] 3.16 µM

OC[C@H]1O[C@H](O[C@H]2[C@H](O)[C@@H](O)[C@H](O)O[C@@H]2CO)[C@H](O)[C@@H](O)[C@@H]1O
inactive: Potency [1] | Potency [2] | Potency [3] | Potency [4]
-20.9%: activity change, negative = inhibition [5]

CCCCCCCCCCC(=O)O[C@H]1CC[C@H]2[C@@H]3CCC4=CC(=O)CC[C@]4(C)[C@H]3CC[C@]12C
inactive: Potency [1] | Potency [2] | Potency [3] | Potency [4] | Potency [5] | Potency [6] | Potency [7]

CS(=O)(=O)Nc1cc2occ(NC=O)c(=O)c2cc1Oc1ccccc1
inactive: Potency [1] | Potency [2] | Potency [3] | Potency [4]
-19.1% and -29.3%: activity change, negative = inhibition [5]

CN1C(=O)C[C@@H](C(=O)N[C@@H](Cc2cnc[nH]2)C(=O)N2CCC[C@H]2C(N)=O)NC1=O
inactive: Potency [1] | Potency [2] | Potency [3] | Potency [4]
-23.8%: activity change, negative = inhibition [5]

CCC(=O)O[C@@H]1CC(=O)O[C@H](C)C/C=C/C=C/[C@@H](O)[C@H](C)C[C@H](CC=O)[C@H](OC2O[C@H](C)[C@@H](O[C@H]3C[C@@](C)(O)[C@@H](OC(=O)CC)[C@H](C)O3)[C@H](N(C)C)[C@H]2O)[C@H]1OC (some centres not stated)
inactive: Potency [1] | Potency [2] | Potency [3] | Potency [4]
-26.3%: activity change, negative = inhibition [5]

CCCCCCCCCCCCNCCNCCNCC(=O)O
-24.3% [at 27.1 µM]: activity change, negative = inhibition [5]
inactive: Potency [1] | Potency [2] | Potency [3] | Potency [4] | Potency [6] | Potency [7]
